Here are results for 40 compounds from PubChem BioAssay (Tox21).

Several values for one entry are separate records, joined by “and”; a condition that tells them apart may be missing. Equal entries are not always repeated. Inconclusive results are not listed. A number with no mark means an inactive call. Activity calls are given as the source filed them. The call rests on the fitted dose curve; in most records, active means well fitted inhibition curve with a large enough effect in the repeat runs; inconclusive means weak or mixed curves, or effect the other way; inactive means no such curve, though single readings can be large or run the other way. Starred links: 1 amine or outer side, 2 acyl side, 3 side chain; linkers in the order of their positions; H or OH if unused. Positions of bridges follow the written chain, without caps; N, C: chain ends. Non-standard residues stand in square brackets, D forms with d. Residues, ends and D or L forms follow the SMILES beside them. Chains are numbered I, II in the order given. Actinocin(9to1) = Cc1c2oc3c(C)ccc(C(=O)[*:1])c3nc-2c(C(=O)[*:2])c(N)c1=O; NMeV = CN[C@H](C(=O)O)C(C)C; Sar = CNCC(=O)O
On the % scale 0 is the no-effect control and ±100 the full control effect; potency means the concentration at half of the fitted maximal effect.

Sequence of Nuclear receptor subfamily 1 group I member 3 (Homo sapiens) (Q14994 whole entry, looked up): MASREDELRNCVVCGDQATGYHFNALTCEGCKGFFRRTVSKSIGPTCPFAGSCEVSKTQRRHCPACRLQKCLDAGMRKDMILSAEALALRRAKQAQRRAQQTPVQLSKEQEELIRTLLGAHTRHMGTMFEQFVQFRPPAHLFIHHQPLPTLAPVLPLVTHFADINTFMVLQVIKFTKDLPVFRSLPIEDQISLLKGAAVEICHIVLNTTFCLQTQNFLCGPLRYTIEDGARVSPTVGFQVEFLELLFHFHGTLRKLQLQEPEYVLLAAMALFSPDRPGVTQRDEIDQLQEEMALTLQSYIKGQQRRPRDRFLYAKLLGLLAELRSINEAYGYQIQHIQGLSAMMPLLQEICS

This experiment deals with Nuclear receptor subfamily 1 group I member 3 (Homo sapiens) (UniProt Q14994). Put plainly: qHTS assay to identify small molecule antagonists of the constitutive androstane receptor (CAR) signaling pathway (AID 1224838).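 Further: HepG2 cells stably expressing hCAR with CYP2B6 luciferase reporter stimulated by CITCO; nearly all actives have a fitted effect of over 40% in size.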 The conditions noted are these: HepG2-CYP2B6-hCAR luciferase, CITCO-stimulated, 24 h; series mostly up to 92.4 µM; activity, negative = inhibition: at the top concentration. From the text:
U.S. Tox21 Program National Center for Advancing Translational Sciences [NCATS] NIH Chemical Genomics Center [NCGC] U.S. Environmental Protection Agency [EPA] National Institutes of Environmental Health Sciences [NIEHS] National Toxicology Program [NTP] U.S. Food and Drug Administration [FDA] Tox21 Assay Overview: The constitutive androstane receptor (CAR) is a nuclear receptor which regulates multiple drug metabolizing enzymes (DMEs) and transporters. Activating CAR will generally increase the transcription and subsequent translation of CYP2B6 and CYP3A4. These two DMEs represent about 50% of the drug metabolizing potential in the body. When CAR is deactivated, the metabolizing potential in the body will decrease, subsequently increasing the toxicity in the body or lowering the therapeutic potential of a pro-drug. Recently, there have also been studies performed indicating CARs role in energy metabolism and cancer therapy. Therefore, inhibiting CARs activity could have a potential effect on diabetes and cancer. Identifying environmental toxins and compounds which modulate CAR, through the use of the Tox21 10K compound collection, will be an important step in determining the toxicity and potential therapeutic effects these factors will have on the human body.
Tox21 Assay Protocol Summary: A double-stable (hCAR and CYP2B6-2.2kb) transfected cell line, derived from human hepatoma (HepG2) cells, was utilized for the duration of the quantitative high-throughput screens. The HepG2-CYP2B6-hCAR cells suspended in DMEM culture medium supplemented with 10% FBS, 5 ug/mL blasticidin, 0.5 mg/mL geneticin, 100 U/mL penicillin and 100 ug/mL streptomycin were dispensed at 2500 cells/4 uL/well in 1536-well white solid bottom plates using a Multidrop Combi. After the assay plates were incubated at 37 C/5% CO2 for 4 hrs, 23 nL of compounds at 15 concentrations (from 5-48 columns) or positive control (from 1 to 4 columns) were transferred to the assay plates using a Pintool station. One uL of CITCO, was added using a Flying Reagent Dispenser to generate a final concentration of 50 nM CITCO inside each well. After a 24 hr incubation period at 37 C/5% CO2, four uL of ONE-Glo reagent was added into the assay plates using a Flying Reagent Dispenser. After a 30 min incubation period at room temperature, the luminescence intensity in the assay plates was measured using a ViewLux plate reader.
(In general: In qHTS, concentration-response curves come from the screen itself.)
Take `O=C(O)c1cc(Cl)cc(Cl)c1`: the “activity, negative = inhibition” value is -7.12%.

Regarding `C[N+]1([O-])CCOCC1`, the “activity, negative = inhibition” value is -6.95%.

Take `CC(C)(C)NCC(O)COc1ccccc1OCC1CCCO1` (stereo not given): the “activity, negative = inhibition” value was -19.7% [at 42.5 µM].

Take `COc1ccc(CCN2CCC(Nc3nc4ccccc4n3Cc3ccc(F)cc3)CC2)cc1`: the Potency was 17.6 µM (active) and 26.6 µM (active).

For the compound `CCCCC/C=C/CC1CC(=O)OC1=O` (stereo not given), the “activity, negative = inhibition” value was -10.3%.

`CCCCCCCCCCCCCC[P+](CCCC)(CCCC)CCCC`: the Potency is 12.1 µM (active) and 15.4 µM (active).

Regarding `CN(C)c1ccc2nc3ccc(=[N+](C)C)cc-3sc2c1`, the Potency result was “inactive”.

Take `Cc1c2oc3c(C)ccc(C(=O)N[C@@H]4C(=O)N[C@H](C(C)C)C(=O)N5CCC[C@H]5C(=O)N(C)CC(=O)N(C)[C@@H](C(C)C)C(=O)O[C@@H]4C)c3nc-2c(C(=O)N[C@@H]2C(=O)N[C@H](C(C)C)C(=O)N3CCC[C@H]3C(=O)N(C)CC(=O)N(C)[C@@H](C(C)C)C(=O)O[C@@H]2C)c(N)c1=O` (I: T[dV]P[Sar][NMeV] / II: T[dV]P[Sar][NMeV]; ester I:1-I:C, II:1-II:C; linker I:N-II:N via Actinocin(9to1)): the Potency was 1 nM (active).

As to `CCN(CC)C(=S)SSC(=S)N(CC)CC`, the Potency is 273 nM (active) and 78.8 nM (active) and 298 nM (active).

Turning to `O=Nc1ccc(Nc2ccccc2)cc1`, the Potency entry was “inactive”.

Consider `O=c1n(CC2CO2)c(=O)n(CC2CO2)c(=O)n1CC1CO1` (stereo not given), for which the Potency was 76.5 µM (active) and 61.1 µM (active).

Consider `C=CC(=O)OCCCCCCOC(=O)C=C`, for which the “activity, negative = inhibition” value was -16.2%.

Regarding `CN1C(=O)c2ccc([N+](=O)[O-])cc2C1=O`, the “activity, negative = inhibition” value was 12.2%.

Take `CCc1ccc(C(c2ccc(CC)cc2)C(Cl)Cl)cc1`: the Potency result was “inactive”.

With `CCn1cc(C(=O)O)c(=O)c2cc(F)c(N3CCNC(C)C3)c(F)c21` (stereo not given), the “activity, negative = inhibition” value was -6.77% [at 42.5 µM].

Turning to `c1ccc2c(c1)-c1cccc3c1c-2cc1ccccc13`, the Potency entry was “inactive”.

For the compound `CC(C)(O)CCC(C)(C)O`, the “activity, negative = inhibition” value was -7.29%.

For `NNCCc1ccccc1`, the Potency entry was “inactive”.

In the case of `O=C(OCc1ccccc1)c1ccc(O)cc1`, the Potency result was “inactive”.

On to `CC(C)(C)c1ccccc1`, for which the “activity, negative = inhibition” value was -10.4%.

As to `CC(C)C(=O)c1c(C(C)C)nn2ccccc12`, the “activity, negative = inhibition” value is 104% [at 42.5 µM].

With `CCOc1ccc2c(c1)C(C)=CC(C)(C)N2`, the Potency entry is “inactive”.

In the case of `CC(=O)O[C@]1(C(C)=O)CC[C@H]2[C@@H]3C[C@H](C)C4=CC(=O)CC[C@]4(C)[C@H]3CC[C@@]21C`, the Potency entry was “inactive”.

On to `CCCC(=O)c1ccccc1`, for which the “activity, negative = inhibition” value is -13.8%.

Regarding `Cc1c(O)cccc1C(=O)N[C@@H](CSc1ccccc1)[C@H](O)CN1C[C@H]2CCCC[C@H]2C[C@H]1C(=O)NC(C)(C)C`, the Potency is 59.5 µM (active) and 26.6 µM (active).

On to `O=C(O)Cn1cnnn1`, for which the “activity, negative = inhibition” value is -9.18% [at 42.5 µM].

Take `O=C(O)CP(=O)(O)O`: the “activity, negative = inhibition” value was 0.996% [at 42.5 µM].

Turning to `O=C(O[C@@H]1Cc2c(O)cc(O)cc2O[C@@H]1c1cc(O)c(O)c(O)c1)c1cc(O)c(O)c(O)c1`, the “activity, negative = inhibition” value was -23.2%.

Consider `COc1ccc(COC(C)=O)cc1`, for which the Potency entry is “inactive”.

With `Cc1cccc2n[nH]nc12`, the Potency entry was “inactive”.

Take `COC(=O)/C=C/c1ccccc1`: the Potency entry is “inactive”.

For the compound `C#CC(C)(CC)OC(=O)c1ccccc1C(=O)O` (stereo not given), the “activity, negative = inhibition” value is 2.3% [at 42.5 µM].

On to `Oc1c(Cl)cc(Cl)cc1Sc1cc(Cl)cc(Cl)c1O`, for which the Potency was 17.3 µM (active) and 62.1 µM (active).

As to `COC(c1ccccc1)(c1ccccc1)[C@H](Oc1nc(C)cc(C)n1)C(=O)O`, the “activity, negative = inhibition” value is 19% [at 42.5 µM].

Consider `CCCCN(CCO)CCCC`, for which the “activity, negative = inhibition” value was -5.21%.

In the case of `CC(C)CCOCc1ccccc1`, the “activity, negative = inhibition” value was -6.91%.

As to `O=C(Oc1ccccc1)c1ccccc1O`, the Potency result is “inactive”.

Turning to `Nc1ccc2cc3ccccc3cc2c1`, the Potency result was “inactive”.

As to `Cc1ccc(S(=O)(=O)Oc2ccc(N=Nc3ccc(-c4ccc(N=Nc5c(O)ccc6cc(S(=O)(=O)O)cc(S(=O)(=O)O)c56)c(C)c4)cc3C)cc2)cc1`, the Potency entry was “inactive”.

As to `OCC(CO)N[C@H]1C[C@](O)(CO)[C@@H](O)[C@H](O)[C@H]1O`, the “activity, negative = inhibition” value is -11.3% [at 42.5 µM].
